# Compound activity from PubChem BioAssay.
# Hits are enriched below; roughly 2.4% of the tested compounds scored in any of these assays.
# POLB inh: DNA polymerase beta (human) inhibition; AID 485314; hit rate 1.3% among 340,000; Potency, µM (doses to about 114 µM), for inactives: top-dose activity change, negative = inhibition, most hits filed as inhibitors; P06746; Pol beta primer extension/strand displacement, fluorescence kinetic; note: % is set by controls: 0 for no effect and ±100 for the full control effect
#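 Homogeneous kinetic assay of primer extension and strand displacement by 10 nM Pol beta, preincubated 15 min at room temperature with compound before 50 nM substrate (final) was added. Read at 0 and 10 min; four-parameter Hill fit.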
# Pol iota inh: DNA polymerase iota (human) inhibition. hit rate 1% among 390,000. AID 588590. Pol iota fluorescent replication assay, 10 min. Potency, µM (titrated, usually from 115 µM), for inactives: top-dose activity, negative = inhibition, hits mostly inhibitors. Q9UNA4
# Target sequence (Q9UNA4 whole entry, looked up): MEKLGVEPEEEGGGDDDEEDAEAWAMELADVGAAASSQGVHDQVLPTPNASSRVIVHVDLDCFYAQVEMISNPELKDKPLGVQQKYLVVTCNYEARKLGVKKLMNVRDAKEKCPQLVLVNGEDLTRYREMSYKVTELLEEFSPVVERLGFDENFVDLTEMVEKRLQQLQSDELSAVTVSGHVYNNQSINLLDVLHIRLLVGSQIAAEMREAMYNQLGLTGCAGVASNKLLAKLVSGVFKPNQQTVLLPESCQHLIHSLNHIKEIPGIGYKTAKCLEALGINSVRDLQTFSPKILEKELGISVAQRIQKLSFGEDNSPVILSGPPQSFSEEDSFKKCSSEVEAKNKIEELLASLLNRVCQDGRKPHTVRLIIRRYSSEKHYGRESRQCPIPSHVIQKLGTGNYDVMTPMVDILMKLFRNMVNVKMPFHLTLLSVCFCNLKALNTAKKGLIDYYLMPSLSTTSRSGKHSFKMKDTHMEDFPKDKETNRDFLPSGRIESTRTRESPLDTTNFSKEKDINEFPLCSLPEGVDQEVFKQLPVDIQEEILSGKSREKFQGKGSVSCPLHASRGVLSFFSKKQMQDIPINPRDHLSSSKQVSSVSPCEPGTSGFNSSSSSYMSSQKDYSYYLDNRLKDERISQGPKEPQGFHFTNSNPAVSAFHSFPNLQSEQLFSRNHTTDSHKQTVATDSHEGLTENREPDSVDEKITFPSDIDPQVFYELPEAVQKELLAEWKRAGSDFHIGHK
#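 Pol iota at 10 nM preincubated 15 min with compounds at room temperature; reaction started with fluorescent substrate, 50 nM final. Fluorescence read kinetically at 0 and 10 min; buffer-only wells as negative control.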
# POLK inh: inhibitors of human DNA polymerase kappa; purified Pol kappa, fluorescent DNA synthesis assay, 10 min; hit rate 0.53% among 400,000; AID 588579; Potency, µM (top dose mostly 107 µM), for the others: top-dose activity, negative = inhibition, actives largely listed as inhibitors; note: % is set by controls: 0 for no effect and ±100 for the full control effect
#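 Pol kappa 10 nM + cpd, 15 min RT; start w/ substrate 50 nM final; fluorescence kinetic read, 0 and 10 min. Neg ctrl: buffer, no enzyme.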
# FEN1 inh: human FEN1 inhibition | P39748 | Recombinant FEN1 flap cleavage, fluorescence, 15 min | Potency, µM (titrated, usually from 114 µM), for the others: top-dose activity change, negative = inhibition, usual class: inhibitors | hit rate 0.35% among 390,000; note: % is set by controls: 0 for no effect and ±100 for the full control effect; nearly all actives have a fitted effect of over 65% in size
#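 In this screen, 50 nM flap DNA substrate was added to 10 nM FEN1 pretreated with compound for 15 min at room temperature; cleavage was followed with reads at 0 and 15 min, and Hill fitting gave concentration–response parameters.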
# WRN inhibitor: inhibitors of human WRN helicase; hit rate 0.46% among 360,000; Potency, µM (doses to about 114 µM), for the others: at the top dose activity change, negative = inhibition, most hits filed as inhibitors; WRN helicase unwinding, fluorescent forked duplex, kinetic; note: % is set by controls: 0 for no effect and ±100 for the full control effect; nearly all actives have a fitted effect of over 55% in size
#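 WRN at 20 nM final preincubated with compound 15 min at room temperature; reaction started with 100 nM fluorophore/quencher forked duplex oligonucleotide and 2 mM ATP final. Unwinding followed kinetically by red fluorescence (ex 525, em 598 nm).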
# Pol eta inh: inhibitors of human DNA polymerase eta; Potency, µM (highest dose often 114 µM), for inactives: at the top dose activity change, negative = inhibition, most hits filed as inhibitors; AID 588591; Q9Y253; recombinant Pol eta, fluorescent DNA replication assay; hit rate 1.2% among 390,000; note: % is set by controls: 0 for no effect and ±100 for the full control effect
#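 Pol eta at 10 nM preincubated with compounds 15 min at room temperature; reaction started with fluorescent substrate (50 nM final) and read kinetically at 0 and 10 min.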
# Active calls of the source: *; u = inconclusive; x = no result shown; ! = not confirmed by another sample; [ ] = another dose, or the depositor's remark. Calls come from the whole dose curve; as a rule, active = well fitted curve in the direction sought with a large enough effect; inconclusive = small, poorly fitted or top-dose-only effect, or another doubt; inactive = no such curve, though single readings can be large; an effect the other way counts as inactive or inconclusive. Potency is the fitted concentration of half-maximal effect.
SMILES,POLB inh,Pol iota inh,POLK inh,FEN1 inh,WRN inhibitor,Pol eta inh
CC(NC(=O)/C(C#N)=C/c1ccc(OCC(=O)O)cc1)c1ccccc1 (stereo not given),-13%,u,-17%,24%,-4%,18µM*
Cc1[nH]c2ccccc2c1/C=N/Nc1nncn1N,u,5µM*,-5%,0%,-2%,-23%
C/C=C1/C(=O)C[C@@H]2[C@H]3CCC4=CC(=O)CC[C@]4(C)[C@@H]3CC[C@]12C,x,x,3%[19.4 µM],x,x,x
CCC(=O)Nc1ccc(NC(=S)NC(=O)/C=C/c2ccco2)cc1,-27%,u,-24%,2%,-11%,u
CCCN1CNc2c(c(=O)[nH]c(=S)n2CCc2c(OC)cccc2OC)C1,x,3%,-4%,-2%,x,x
CC(=O)Nc1ccc(Nc2nc(Nc3ccc(Cl)cc3)nc(N3CCOCC3)n2)cc1,x,u,-15%,-3%,x,x
CCOc1cc(C(c2c(C)[nH][nH]c2=O)c2c(C)[nH][nH]c2=O)cc(Cl)c1O,52%,25µM*,-2%,-19%,-6%,10%
CCOC(=O)c1cc(-c2ccc(F)cc2)n(CCC(=O)NC2CCC(C)CC2)c1C (stereo not given),u,-15%,-10%[60.1 µM],-11%,x,0%
COc1cc2nc(N3CCCN(C)CC3)nc(NC3CCN(Cc4ccccc4)CC3)c2cc1OC,x,-11%,u,18µM*,x,x
C(=C\c1ccc2ccccc2n1)/c1ccccc1,50%,-20%,-19%,-5%,-4%,-9%
O=c1c2cc(F)ccc2sn1-c1ccc(F)cc1,x,-11%,-16%,79µM*,-1%,9%
Cc1cc(C(=O)N/N=C/c2cc(N=Nc3ccccc3)ccc2O)n[nH]1,25µM*,2%,-3%,8%,-31%[57.1 µM],-7%
O=C(Nc1cccnc1)c1cccc(S(=O)(=O)N2CCCCC2)c1,4%,64%,-1%,-6%,-12%,-22%
CCOc1ccc2oc(C(=O)N3CCN(c4ccccn4)CC3)c(C)c2c1,u,u,-9%,2%,-21%,20µM*
Cc1ccc(NC(=O)/C(=C\c2ccc([N+](=O)[O-])cc2)NC(=O)c2ccccc2)cc1,50%,-14%,5%,0%,3%,-3%
Cc1sc(-n2c(C)cc(/C=C3\SC(=S)NC3=O)c2C)c(C#N)c1C,32µM*,u,79µM*,u,56µM*,22µM*
COc1cc(/C=N/NC(=O)CSc2cc(C)c(Br)cc2C)ccc1O,1%,3%,-10%,-18%,-9%,u
O=[N+]([O-])c1cc(-c2csc(NCCc3nc4cc(C(F)(F)F)ccc4n3CCCO)n2)ccc1Cl,x,13µM*,-1%,-2%,-3%,u
O=C1C(F)=CC(COC(c2ccccc2)(c2ccccc2)c2ccccc2)OC1n1cc(F)c(=O)[nH]c1=O (stereo not given),x,u,-14%,-4%,u,50µM*
CS(=O)(=O)c1ccc(S(=O)CC(=O)OCc2ccccc2)c([N+](=O)[O-])c1 (stereo not given),6%,20µM*,-5%,-18%,u,-4%
CCC(C)Sc1nc2c(c(=O)[nH]1)C(c1cccs1)C1=C(CCCC1=O)N2 (stereo not given),25µM*,u,-42%,3%,-22%[57.1 µM],u
Cc1ccc2c(c1)-c1onc(C(=O)N(C)c3ccc(F)cc3)c1CO2,29%,8%,-2%,-20%,x,-13%
COc1ccc(C(=O)COC(=O)CN2CC(=O)Oc3ccccc32)cc1Br,u,25µM*,-7%,4%,7%,-10%
C=C1C=C(C(F)F)n2ncc(C(=O)N3CCN(c4ccccn4)CC3)c2N1,x,10%,-1%,-18%,x,x
CC(=O)Nc1ccccc1O,5%,18%,-8%,2%,1%,-17%
SMILES,POLB inh,Pol iota inh,POLK inh,FEN1 inh,WRN inhibitor,Pol eta inh
CCOC(=O)c1scc(-c2ccc(C)cc2)c1S(=O)(=O)Nc1cc(Cl)ccc1OC,u,u,4%,13%,x,-13%
Cc1ccc(NC(=O)Cn2c(=O)oc3ccccc32)cc1,25%,141%,-16%,-2%,7%,-14%
CCCN1CNc2c(c(=O)[nH]c(=S)n2CCc2cccc(C)c2C)C1,x,15%,3%,-23%,x,x
COc1cc(/C=N/NC(=O)c2ccc3nc[nH]c3c2)cc(OC)c1OC,7.1µM*,16µM*,u,-9%,-15%,u
COc1ccccc1C(=O)NCCC(=O)Nc1nc2ccccc2[nH]1,x,35%,-1%,-9%,-4%,-7%
O=C(N/N=C/c1cc(Cl)ccc1O)c1ccc(Br)cc1,10µM*,u,u,u,0%[57.1 µM],u
Cc1ccc(-c2csc(NC(=S)NC(=O)/C=C/c3ccco3)n2)cc1,4%,50µM*,u,-16%,-22%,-3%
COc1ccc(OC)c(-c2nnc3n2N=C(c2ccc(OC)c(OCC4CC4)c2)CS3)c1,x,-5%,u,-10%,x,6%
CCOc1cccc(=O)c2c(C)n(Cc3ccco3)c(C)c12,25µM*,12%,-13%,-2%,14%,-13%
COc1ccccc1CNC(=O)C(=O)NCCC1CCCCN1S(=O)(=O)c1ccc(C)cc1 (stereo not given),x,15%,-6%,-2%,-15%,-20%
COc1cc(/C=N/Nc2ccc(S(N)(=O)=O)cc2[N+](=O)[O-])cc(OC)c1O,u,40µM*,-20%,-9%,-6%[11.6 µM],u
O=c1c2ccccc2nc(/C=C/c2ccc([N+](=O)[O-])cc2)n1CCCO,1%,-22%,1%,-9%,0%,-11%
O=C(C[n+]1cccc(Cl)c1)c1ccc(O)c(O)c1,x,u,2.2µM*,-15%,x,x
Cc1cccc(CCNC(=O)c2cccc3c2C(=O)N(C2CCCCC2)C3)c1,11µM*,-18%,-20%,-16%,-15%,u
Cc1sc2nc(CSc3nc4ccccc4s3)[nH]c(=O)c2c1C,40µM*,x,x,x,x,x
O=C(Cc1ccc(-n2cccc2)cc1)NCc1cccs1,45µM*,-29%,-19%,-1%,-13%,u
CC(=O)NS(=O)(=O)c1ccc(NC(=O)/C=C/c2ccco2)cc1,u,62%,-15%,8%,-10%,-1%
